Shown are actives, neighbours in structure and some others; about 6.5% of the full set was active somewhere.
HCMV inh = inhibitors of human cytomegalovirus; activity change, negative = inhibition, % at 57.5 µM; HFF cells, HCMV-luciferase reporter, 72 h; stronger effect = lower value; hit rate 4.5% among 410,000; AID 1259415; in the data active = activity change below about -60%; inconclusive = no clear call, values can overlap the other calls; inactive = above about -39%
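After 16 h attachment at 37C, HFF cells received test compound and HCMV-luciferase (1 PFU/cell); reporter luminescence read 72 h later, data normalized against buffer-only and known inhibitor Salinomycin.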
Marburg entry inh = Marburg virus entry inhibition; Potency, µM (series often up to 37.8 µM), for the others: at the top dose activity change, negative = inhibition, actives largely listed as inhibitors; hit rate 1.8% among 300,000; Marburg virus pseudotyped entry inhibition, cell reporter; AID 540276; calls by dose curve; tested in HEK293 cells; also: potency is read from the fitted curve at half-maximal effect
Vaccinia Venus = vaccinia inhibition (Venus reporter). Vaccinia virus Venus reporter expression, fluorescence. Potency, µM (doses to about 36.5 µM), inactives show top-dose activity change, negative = inhibition, usual class: inhibitors. hit rate 0.46% among 330,000; calls by dose curve; tested in A549 cells; also: potency is read from the fitted curve at half-maximal effect; nearly all actives have a fitted effect of over 30% in size
Lassa entry inh = Lassa virus entry inhibition; Lassa virus pseudotype entry inhibition, cell reporter; Potency, µM (highest dose often 37.9 µM), for inactives: at the top dose activity change, negative = inhibition, actives largely listed as inhibitors; hit rate 1.2% among 300,000; calls by dose curve; tested in HEK293 cells; also: potency is read from the fitted curve at half-maximal effect; nearly all actives have a fitted effect of over 50% in size
FMDV antiviral = antivirals against foot and mouth disease virus; Potency, µM (top dose mostly 57.9 µM), inactives show at the highest dose activity change, negative = inhibition, usual class: inhibitors; FMDV antiviral cell-based qHTS; hit rate 1.2% among 410,000; AID 1159524; calls by dose curve; tested in HEK293T cells; also: read-out not given here; potency is read from the fitted curve at half-maximal effect; nearly all actives have a fitted effect of over 45% in size
VACV mCherry inh = vaccinia inhibition (mCherry reporter); Vaccinia virus mCherry reporter infection, fluorescence; Potency, µM (top dose mostly 36.5 µM), without a hit: at the highest dose activity change, negative = inhibition, most hits filed as inhibitors; hit rate 0.63% among 310,000; AID 720579; calls by dose curve; tested in A549 cells; also: potency is read from the fitted curve at half-maximal effect; nearly all actives have a fitted effect of over 35% in size
Numbers without * were called inactive; i = inactive; ? = inconclusive; · = no result shown; + = active, no number; [ ] = remark or other dose. % is scaled to controls: 0 for no effect and ±100 for the full control effect.

SMILES	HCMV inh	Marburg entry inh	Vaccinia Venus	Lassa entry inh	FMDV antiviral	VACV mCherry inh
CCn1c(-c2ccccc2)c(C(=O)CCl)c2ccccc21	-100*	·	-18%	·	18µM*	-15%
COc1cccc(C(C)NC(=O)Nc2ccccc2Cl)c1 (configuration not stated)	-64*	-25%	·	?	-13%	·
CCn1c(=O)c2cc(C(=O)NC3CCC(C)CC3)sc2c2ccccc21 (configuration not stated)	-67*	29%[46.1 µM]	-16%	10%[46.1 µM]	-3%	-2%
N#Cc1c(NC(=O)c2ccc(Cn3cc(Br)cn3)o2)sc2c1CCCCCC2	-99*	?	·	-11%	?	·
Cc1cc(=O)[nH]c(NN=Cc2cc(Br)ccc2O)n1	-100*	2µM*	?	10µM*	-4%	2µM*
Cc1ccc(C)n1-c1ccc(-c2ccnc(N)n2)cc1	-66*	?	-13%	?	?	-26%
COc1ccc(C2/C(=C(\O)c3cccc(OC)c3)C(=O)C(=O)N2c2ccccn2)cc1 (configuration not stated)	-107*	20%	·	-4%	-21%	·
CCOC(=O)c1cccn1C1C(=O)N(Cc2ccc(OC)cc2)c2ccc(F)cc21 (configuration not stated)	-10	·	·	·	·	·
CCC(C)NC(=O)CSCc1nc(-c2ccc(C)cc2)oc1C (configuration not stated)	-24	1%[46.1 µM]	-19%	?	-11%	-21%
C/C(CCN1CCCc2nc(C)c(C)cc21)=N\O[C@H](C)c1cn([C@@H]2COC[C@H]2O)nn1	·	7%[14.2 µM]	·	·	·	·
Cc1cc(=O)[nH]c2nnc(SCC(N)=O)n12	-3	·	-4%	?	4%	-12%
C[C@@H]1CN(C2CCN(S(=O)(=O)Cc3ccccc3)CC2)C[C@H](C)O1	·	0%	·	·	·	·
COc1ccc(CNCCSc2nnnn2-c2ccccc2)cc1	-6	0%[46.1 µM]	-12%	-3%[46.1 µM]	6%	-8%
CCOc1cc(/C=N/Nc2cccc(C(=O)O)c2)ccc1OC(=O)c1ccccc1	64	?	-7%	?	4µM*	-12%
Cc1cc(S(=O)(=O)NCCC2=CCCCC2)ccc1Br	-27	0%	-17%	-31%	44%	-16%
CCc1nc2ccc(C(=O)N3CCN(C)CC3)cn2c1N(CCC(C)C)CCN(C)C	-72*	·	3%	·	-11%	40%
C(=C1C=c2ccccc2=C1)c1ccc(N=Nc2ccc(C=C3C=c4ccccc4=C3)cc2)cc1	·	·	-13%	·	·	0%
CN1CC(=O)N/C1=N\C(=O)Nc1cccc(Cl)c1	15	·	·	·	·	·
Cc1cccc(NC(c2ccccc2F)c2ccc3ccc(C)nc3c2O)n1 (configuration not stated)	-18	·	-25%	15%[46.1 µM]	-18%	?
CCOc1ccc(-n2c(SCc3cc(=O)oc4cc(C)ccc34)nnc2-c2cccnc2)cc1	-65*	-1%	-19%	-10%	10%	-26%
COc1ccc(CN2CCC3(CC2)c2ccccc2[C@@H](NC(=O)c2ccccc2OC)[C@@H]3O)cc1O	·	·	-12%	·	-9%	-23%
CCC1CCCCN1C(=O)c1cc(COc2ccc(-n3cncn3)cc2)on1 (configuration not stated)	-61*	-17%	-20%	-15%	?	-3%
C[C@H](CO)N1C[C@H](C)[C@@H](CN(C)S(=O)(=O)c2ccc(F)cc2)Oc2ccc(NS(=O)(=O)c3ccc(F)cc3)cc2C1=O	?	·	-4%	·	-15%	i
COc1ccc(NC(=O)NC(=O)c2ccccc2)cc1	34	·	·	·	80%	·
Cc1c(C(=O)NCC2COCCO2)cnn1-c1nccc(-c2cccs2)n1 (configuration not stated)	·	·	-13%	·	32%	-4%
SMILES	HCMV inh	Marburg entry inh	Vaccinia Venus	Lassa entry inh	FMDV antiviral	VACV mCherry inh
CC(=O)Nc1ccc(NC(=O)C2(c3cccs3)CCOCC2)cc1	+	·	-6%	?	-6%	-2%
O=C1Nc2cc(C(=O)NCCCN3CCCC3)ccc2S/C1=C/c1ccccc1F	-37	·	·	·	-18%	·
COc1ccc(S(=O)(=O)n2nc(-n3c(C)ccc3C)c3c(F)cccc32)cc1OC	-32	8.9µM*	-18%	?	-26%	-20%
COc1ccc2nc3cc(Cl)ccc3c(Nc3cc(C(C)C)c(O)cc3C)c2c1	?	11µM*	?	?	?	?
NC(=O)CCN1CC(c2cc(Cl)c(N)c(Cl)c2)=CC1=O	-20	·	·	·	·	·
Cc1ccc(C(OCCN(C)C)c2cccc(C(F)(F)F)c2)cc1 (configuration not stated)	?	21µM*	-15%	?	-29%	-8%
C[N+](C)(C)CCN(Cc1ccc(Cl)cc1)c1ccccn1	-63*	?	-23%	-1%	2%	-23%
O=c1c(NCCc2ccc(Cl)cc2)nccn1-c1ccccc1	10	·	-3%	-8%[46.1 µM]	11%	-7%
